Reference: PubChem BioAssay (EPA / NIEHS)
Where “and” joins values, the source holds several entries; their conditions need not be identical. Equal values may be shown once. Some compounds were tested as several samples or in several runs, with calls that do not always agree. Calls of active or inactive are those of the source. Rule for the calls: active = hit-call score of the fitted dose curve at least 0.9, where 1 is the maximum; inactive = score below 0.9.

These compounds were tested on Interleukin-8 (IL8), CXCL8 (gene 3576) (assay: BSK_SAg_IL8: BioMAP Diversity Plus: SAg Assay for Interleukin-8 (IL8) Biomarker Activity (AID 2283094)). Conditions: primary human HUVEC with PBMC; actives raise or lower the signal.
Experimental: BSK_SAg is a cell-based, multiplexed-readout assay that uses umbilical vein endothelium and peripheral blood mononuclear cells, a human vascular primary cell co-culture, with measurements taken at 24 hours after chemical dosing in a 96-well plate.BSK_SAg_IL8 is an assay component measured in the BSK_SAg assay. It measures IL-8 antibody related to regulation of gene expression using ELISA technology.Data from the assay component BSK_SAg_IL8 was analyzed into 1 assay endpoint. This assay endpoint, BSK_SAg_IL8, was analyzed with bidirectional fitting relative to DMSO as the negative control and baseline of activity. Using a type of binding reporter, gain or loss-of-signal activity can be used to understand changes in the signaling as they relate to the gene CXCL8. Furthermore, this assay endpoint can be referred to as a primary readout, because this assay has produced multiple assay endpoints where this one serves a signaling function. To generalize the intended target to other relatable targets, this assay endpoint is annotated to the cytokine intended target family, where the subfamily is interleukins.
The levels of cell surface (or secreted, indicated by the prefix "s") biomarker endpoints were measured by ELISA. Overt cytotoxicity to cells in confluent adherent cultures (all systems other than the BT system) was assessed by measuring total protein levels using sulforhodamine B (SRB) staining in parallel cultures at the time of biomarker measurements, indicated as SRB endpoints. For proliferation assays for adherent cell types, individual cell types are cultured at sub-confluence and relative cell numbers quantified by SRB staining at time points optimized for each system (48 h: 3C and CASM3C systems; 72 h: BT and HDF3CGF systems; 96 h: SAg system). SRB was performed by staining cells with 0.1% SRB after fixation with 10% TCA and reading wells at 560 nm.Viability and proliferation of PBMC (T cells) was quantified by Alamar Blue reduction for the SAg and BT systems. For PBMC viability (referred to as PBMC Cytotoxicity within the assay endpoint names), cells were plated (75,000/well in a 96-well plate) and then chemical samples added for 1 h before addition of activators, SEB and TSST-1 (20 ng/mL final concentration each). Cells were incubated for 90 h. Then, Alamar Blue (20 uL/well) (Invitrogen, Cat DAL1100) was added for 6 h, and the plates were read with a fluorescence microplate reader at 546/580 nm (excitation/emission). For PBMC proliferation, cells were plated and activated as above but incubated for only 16 h prior to addition of Alamar Blue. Plates were read after 6 h.

| SMILES | outcome | AC50 |
| --- | --- | --- |
| CCCCCCCCCCCCc1ccccc1S(=O)(=O)O | inactive | – |
| CCOC(=O)CC(O)(CC(=O)OCC)C(=O)OCC | inactive | – |
| O=C(O)Cc1cc(I)c(Oc2cc(I)c(O)c(I)c2)c(I)c1 | – | 13.4 µM (active) |
| CCCOC(=O)c1ccc(O)cc1 | inactive | – |
| Nc1cccc2c(N)cccc12 | inactive | – |
| C=C(C)C(=O)OCCC(F)(F)C(F)(F)C(F)(F)C(F)(F)C(F)(F)C(F)(F)F | inactive | – |
| CN1CCC[C@H]1c1cccnc1 | inactive | – |
| NCC(F)(F)C(F)(F)C(F)(F)C(F)(F)C(F)(F)C(F)(F)C(F)(F)F | inactive | – |
| CCCCOCCO | inactive | – |
| OC1CCCCC1 | inactive | – |
| CC(C)(C)c1cc(C(C)(C)C)c(O)c(C(C)(C)C)c1 | inactive | – |
| COCC(C)O (stereo unspecified) | inactive | – |
| CC1=C(/C=C/C(C)=C/C=C/C(C)=C/C(=O)O)C(C)(C)CCC1 | inactive | – |
| Cc1cc(CCN2CCN(c3nsc4ccccc34)CC2)cc2c1NC(=O)CC2(C)C | – | 20 µM (active) |
| CC[C@H](C)[C@@H](C(=O)O)n1sc2ccccc2c1=O | inactive | – |
| CCc1nn(C2CCCCC2)c2cc(C3(C#N)CCC(C(=O)O)CC3)ccc12 (stereo unspecified) | – | 2.73 µM (active) |
| CC(C)(C)CC(C)(C)c1ccc(O)c(-n2nc3ccccc3n2)c1 | inactive | – |
| CCCCCCCCCCCCCCCS(=O)(=O)Oc1ccccc1 | inactive | – |
| CCCCCCC(=O)O | inactive | – |

| SMILES | outcome | AC50 |
| --- | --- | --- |
| FC(F)(I)C(F)(F)C(F)(F)C(F)(F)C(F)(F)C(F)(F)I | inactive | 9.66 µM (active) and 45 µM (active) and 41.6 µM (active) |
| OC1CCC(C2CCCCC2)CC1 (stereo unspecified) | inactive | – |
| CCCCCCCC(=O)O | inactive | – |
| CC(C)CCCCCCOC(=O)CCCCC(=O)OCCCCCCC(C)C | inactive | – |
| CCC(=C(c1ccc(O)cc1)c1ccc(OCCN(C)C)cc1)c1ccccc1 | – | 10.2 µM (active) |
| CN1CCN(c2ccccc2/C=C2\SCCN(c3ccc(Cl)c(Cl)c3)C2=O)CC1 | – | 20 µM (active) |
| CCCOc1sc(C(=O)N2CCC(c3cc(CN)ccc3F)CC2)c(C)c1Br | – | 7.78 µM (active) |
| CC(C)(C)c1ccc(O)c(C(C)(C)C)c1 | – | 20 µM (active) |
| Oc1cc2ccccc2c2ccccc12 | – | 9.87 µM (active) |
| CC[C@H](c1ccc(O)cc1)[C@@H](CC)c1ccc(O)cc1 | – | 20.2 µM (active) |
| ClC1=C(Cl)C(Cl)(Cl)C(Cl)=C1Cl | – | 10.4 µM (active) |
| CCc1ccc(CCOc2ccc(CC3SC(=O)NC3=O)cc2)nc1 (stereo unspecified) | inactive | – |
| O=C(O)c1ccccc1C(c1ccc(O)cc1)c1ccc(O)cc1 | inactive | – |
| COCC(C)OCC(C)O (stereo unspecified) | inactive | – |
| CCCCCCCCC(=O)O | inactive | – |
| CCCCCCCCCCCCCC[N+](C)(C)C | – | 3.2 µM (active) |
| CC(=O)NC1(c2cccc(F)c2)CCN(CC[C@@]2(c3ccc(Cl)c(Cl)c3)CN(c3ccccc3)C(=O)CO2)CC1 | – | 6.76 µM (active) |
| OCCC(F)(F)C(F)(F)C(F)(F)C(F)(F)C(F)(F)C(F)(F)C(F)(F)C(F)(F)F | inactive | 41.5 µM (active) and 24.6 µM (active) |
| OCCC(F)(F)C(F)(F)C(F)(F)C(F)(F)C(F)(F)C(F)(F)F | inactive | 46.1 µM (active) |
